Compounds without any hit were thinned out: in the full panel of roughly 83,000, 20% have a hit.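 Negative percent growth values reflect cell death: -40 means 40% of the cells present at the start died, and -100 means all died.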 Unmarked numbers belong to inactive results. Active and inactive are the calls of the source. The calls were made as follows: active = growth percent below 10; inactive = the rest.
system: HL-60(TB) leukemia; test: NCI-60 one-dose screen, 48 h (100 = growth as untreated, 0 = no growth, -100 = all killed); conditions: 10 µM unless noted

Compound	growth
COC1=CC(c2ccc[nH]2)=N/C1=C\c1[nH]c(C)c(C(=O)CCC(=O)Oc2ccc3c(c2)CCC2C3CC[C@]3(C)C(=O)CC[C@@H]23)c1C (stereo partly drawn)	79.8%
O=C(NCCCNc1cc(-c2cn(-c3ccccc3)nc2-c2cccc(O)c2)ccn1)c1ccccc1	8.91% (active)
Cc1cc(NS(=O)(=O)c2ccc(-c3cnc(C4CC4)o3)cc2)ccc1Cl	0.815% (active)
